Test results from PubChem BioAssay (NCI).
Compounds without any hit were thinned out: in the full panel of roughly 83,000, 20% have a hit.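 The endpoint reported here, percent growth, reads 100 for growth as untreated, 0 for no net growth and -100 for all cells dead.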 A number with no mark means an inactive call. Active and inactive are the calls of the source. Rule for the calls: active = growth percent below 10; inactive = the rest.

How the values were obtained:
Assay in all cases: NCI-60 one-dose screen, 48 h (100 = growth as untreated, 0 = no growth, -100 = all killed)
Details in all cases: 10 µM
[1] = system: SR leukemia
[2] = system: RPMI-8226 leukemia
[3] = system: OVCAR-8 ovarian
[4] = system: OVCAR-5 ovarian
[5] = system: OVCAR-4 ovarian
[6] = system: SK-OV-3 ovarian
[7] = system: OVCAR-3 ovarian
[8] = system: NCI/ADR-RES ovarian
[9] = system: T-47D breast
[10] = system: BT-549 breast
[11] = system: MDA-MB-435 melanoma
[12] = system: MCF7 breast
[13] = system: HCT-116 colon
[14] = system: HCC-2998 colon
[15] = system: IGROV1 ovarian
[16] = system: HS 578T breast
[17] = system: SW-620 colon
[18] = system: KM12 colon

Structure (SMILES)	growth [1]	growth [2]	growth [3]	growth [4]	growth [5]	growth [6]	growth [7]	growth [8]	growth [9]	growth [10]	growth [11]	growth [12]	growth [13]	growth [14]	growth [15]	growth [16]	growth [17]	growth [18]
NC(N)=N/N=C(\c1ccccc1)C(O)c1ccccc1 (stereo unspecified)	95.9%	94.5%	105%	112%	105%	94.2%	111%	111%	89.9%	103%	107%	94.9%	100%	100%	–	–	–	–
c1ccc(CCCCc2ccc3ccccc3n2)cc1	99.7%	103%	101%	97.9%	111%	–	–	102%	–	102%	108%	108%	96%	–	100%	98.7%	102%	106%
CCN(CC)CCCC(Nc1c2ccc(Cl)cc2nc2ccc(OC)cc12)c1ccc(F)cc1 (stereo unspecified)	-13.9% (active)	-33.3% (active)	15.2%	61.7%	12.6%	–	108%	28.9%	–	81.5%	-86.9% (active)	-62.9% (active)	-41% (active)	-85% (active)	41.5%	84%	-53.9% (active)	14.7%
CCCC1(CN2c3ccccc3Sc3ccc(Cl)cc32)CCN(CC)C1 (stereo unspecified)	-50.1% (active)	-43.2% (active)	-41.2% (active)	8.89% (active)	28.3%	21.7%	2.48% (active)	31.4%	–	–	-94.7% (active)	-93.7% (active)	-100% (active)	-49.5% (active)	–	-22.8% (active)	-94.7% (active)	-44.5% (active)
CC(C)c1ccc(C(C)C(=O)N(CC2=C(C(C)c3ccccn3)c3ccccc3C2)C(C)C)cc1 (stereo unspecified)	24.2%	14.6%	46.6%	64.7%	30.2%	–	29.7%	24.2%	13.3%	69.6%	44.1%	19.9%	11.1%	37.3%	–	47.4%	31.3%	37.5%
O=c1[nH]c(=O)n(C2C[C@H](O)[C@@H](CO)O2)cc1C(F)(F)F (stereo partly specified)	91.9%	97.5%	103%	103%	–	109%	117%	102%	95.3%	105%	102%	102%	106%	108%	120%	124%	114%	115%
Nc1nc(Cl)nc2c1ncn2C1O[C@H](CO)[C@@H](O)[C@@H]1F (stereo partly specified)	7.7% (active)	105%	27.1%	47.4%	–	34.5%	60.7%	16.6%	49.3%	20.4%	41.5%	30.7%	25.3%	57.3%	53%	82.5%	49.7%	51.4%
O=C(CCl)Oc1ccc(OC(=O)CCl)cc1	68.7%	25.7%	88.8%	111%	91.3%	–	77.6%	79.4%	–	46.9%	85.3%	77.9%	–	109%	93.1%	82.4%	89.8%	83.7%
OC(CNc1ccnc2cc(Cl)ccc12)CNC1CCCCC1 (stereo unspecified)	23.1%	65%	87.9%	87.4%	–	85.1%	89.4%	90.7%	65.6%	70%	52.5%	75.7%	68.9%	64.3%	103%	83.8%	92.9%	83.5%
COc1cc2c(cc1OC)C(C(CCCCCC(CCC(C)C)C1NCCc3cc(OC)c(OC)cc31)CCC(C)C)NCC2 (stereo unspecified)	12.1%	-57.1% (active)	-89.3% (active)	-100% (active)	-100% (active)	-99.5% (active)	-99.9% (active)	-95.9% (active)	-85.2% (active)	–	–	-92.7% (active)	-100% (active)	-94.2% (active)	–	-41% (active)	-83.8% (active)	-97% (active)
